ChEMBL document CHEMBL4513216, “Probing the Open Global Health Chemical Diversity Library for Multistage-Active Starting Points for Next-Generation Antimalarials” (ACS Infect Dis, 2020)
The whole screen tested about 69,000 compounds, of which about 8,600 (12%) showed an effect of 50% or more. This is one part of a sample in which strong results are shown more often than they occur.

The compounds below were run on Plasmodium berghei (assay: Screen against P. berghei liver stage (PbLuc), transformed with Luciferase, at 10uM). Conditions: tested at 10 uM.
Type: functional, HepG2

SMILES | INHIBITION
Cn1nc(Cn2cccn2)c2c1CN(C1CCOC1)C2 (centres undefined) | -4.02%
CCc1nnsc1C(=O)N1CCCC(c2nc3ccccc3[nH]2)C1 (centres undefined) | 26.9%
Cc1cnn(C2(C(=O)O)CCN(Cc3oc4ccccc4c3C)CC2)c1 | -0.613%
Cc1cccc(CN2Cc3[nH]nc(COCC4CC4)c3C2)n1 | 48.2%
Cc1ccc(CSc2nc(N)cc(NCCS(=O)(=O)N(C)C)n2)cc1 | 23.5%
CC(=O)Nc1ncc(S(=O)(=O)Nc2cccc(F)c2)s1 | -13%
CCN(CC)CCn1ccnc1-c1cccc(O)c1 | -18.8%
CN1CCCN(C(=O)c2nc3c(o2)CN(C(=O)c2cccnc2)C3)CC1 | 1.9%
Cc1ccc(NC2CCN(C(=O)COC3CCCC3)CC2)nn1 | -28.4%
CC(C)c1nc(C2CCCN2CC(=O)Nc2nncs2)no1 (centres undefined) | 10.2%
CCc1cc(=O)[nH]c(-c2ccc(NC(C)COC)nc2)n1 (centres undefined) | -10.3%
Cc1nn(C)c(C)c1S(=O)(=O)N(C)Cc1nn(C)c(Cl)c1Cl | 54.5%
O=C(NCCc1ccccc1)C1CCN(C(=O)Cn2cncn2)C1 (centres undefined) | 3.48%
CC(C)N(CC(N)=O)Cc1csc(C(C)(C)C)n1 | -7.31%
Cc1cccc(C(C)CNC(=O)N2CCC3(C2)OCCO3)c1 (centres undefined) | 52.6%
N#Cc1ccc(F)c(CN2CCc3sccc3C2)c1 | 41.6%
c1cc(CN2CCO[C@H]3[C@H](OCCN4CCCC4)CC[C@@H]32)co1 | 48%
Fc1cccc(N2CCCC3(CN(Cc4ccccn4)CCO3)C2)c1 (centres undefined) | -9.42%
CN1C(=O)CCCC12CCCN(C(=O)c1ccc3c(c1)OCO3)C2 (centres undefined) | -36.8%
O=C1N(c2ccsc2)CCC12CCCN(CC1CC1)C2 (centres undefined) | 57.9%
COc1ccc(CN(Cc2cn(C)nc2C)CC2CCCO2)c(OC)c1 (centres undefined) | 21.9%
CC(C)Cc1noc(CN2CCCN(C(=O)c3cccc(Cl)c3)CC2)n1 | 68.3%
Cc1cnn(CCNCC(O)COc2cccc(C(F)(F)F)c2)c1 (centres undefined) | 37.4%
CC(C)(NCC(=O)NCC1CC1)c1ccc2c(c1)OCCO2 | -36.3%
CCN(Cc1ccoc1)C(=O)Nc1ccccc1CN(C)C(C)=O | 6.99%
CSCCc1n[nH]c2c1CN(S(=O)(=O)c1cn(C)c(C)n1)CC2 | -10.8%
O=C(C1CCCO1)N1CCC2(CC1)COCCN(Cc1ccncc1)C2 (centres undefined) | 5.44%

SMILES | INHIBITION
CSc1nnc(CC2CCN(C(=O)Cc3ccncc3)CC2)n1C | 64.7%
COc1ccc(C(C)NCc2ccsc2)cc1Cn1cccn1 (centres undefined) | 10.6%
COC[C@@H]1CCC[C@@]12CN(Cc1ccco1)CCO2 | -0.813%
C[C@]12CCCCN(C(=O)c3ccccn3)[C@H]1CCCC(=O)N2 | 11.1%
Cn1ccnc1CN1CCC(c2nc3ccccc3n2C)CC1 | 39.3%
CN(C)Cc1ccnc(C2CCCN2Cc2cc[nH]n2)n1 (centres undefined) | 29.6%
COCCN1CCC(C(=O)N(C)CCOc2ccc(C)cc2Cl)C1 (centres undefined) | 59.3%
CC(C)c1nc(CS(=O)(=O)Cc2noc(C3CC3)n2)cs1 | 47.6%
Cc1ccc(CN2CCC3(CC2)OC(C(=O)N(C)C)c2ccccc23)o1 (centres undefined) | 34%
CSc1ccc(CCN2CCN([C@H]3CCCC[C@@H]3O)CC2)cc1 | 25.1%
O=C(CCOc1cccc(F)c1)N1CCCC(n2cccn2)C1 (centres undefined) | -18%
O=C(c1ccc(F)cc1Cl)N1CCn2c(nnc2C(F)(F)F)C1 | 68.8%
COc1c(C)cnc(CN2CCOC(CNc3cccnn3)C2)c1C (centres undefined) | 9.54%
Cn1c(CN2CCOCC2)cc(=O)c(O)c1CN1CCCCC1 | 30.2%
CN(CCOc1ccc(Br)cc1)Cc1cscn1 | -62.6%
CCCS(=O)(=O)N1Cc2nccn2CC(CN2CCCC2)C1 (centres undefined) | 30.3%
c1ccc2oc(CCCN3CCOC(Cn4cncn4)C3)nc2c1 (centres undefined) | 47.1%
NC(=O)c1ccccc1-n1cc(-c2cccc(C(=O)O)c2)cn1 | 71.5%
CN(c1nccc(-c2cnc3sc(Cl)cn3c2=O)n1)C1CCCCC1 | 38.2%
O=C(NCCc1ccccn1)[C@@]12CCO[C@@H]1CCN(c1ncccn1)C2 | 34.6%
CC(=O)c1cccc(NC(=O)CN2CCCC(C3OCCO3)C2)c1 (centres undefined) | 53.4%
COCC1CN(S(C)(=O)=O)Cc2ncn(CC3CC3)c21 (centres undefined) | -3.1%
CNc1nc(C2CCCN2C(C)=O)nc2c1CCN(CC1CC1)C2 (centres undefined) | -2.42%
O=c1[nH]c2c(c(=O)n1C1CCCCC1)CCC2Nc1ccccn1 (centres undefined) | 24.2%
COc1cccc(CN2C[C@@H]3COC[C@]3(CNC(=O)C3CC3)C2)c1 | 43%
CCn1nc(C)cc1C(=O)OCCNc1ncnc2ccccc12 | 83.2%
CN(C)C(=O)C1CSCN1C(=O)CCc1ccco1 (centres undefined) | -75%
